Gal4-VP16 FLuc – VP16 counterscreen qHTS for inhibitors of ROR gamma transcriptional activity. Potency, µM (doses to about 53.6 µM), for inactives: top-dose activity, negative = inhibition, actives largely listed as inhibitors. AID 2546, 2010. actives 3.5% (n = 310,000). Drosophila S2 Gal4-VP16 UAS-luciferase, luminescence, 20 h;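 note: Gal4-VP16 expression switched on by copper sulfate through the metallothionein promoter; % is set by controls: 0 for no effect and ±100 for the full control effect; nearly all actives have a fitted effect of over 50% in size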
RORgamma inh – qHTS for inhibitors of ROR gamma transcriptional activity; Drosophila S2 Gal4-RORgamma UAS-luciferase reporter, 20 h; actives 5.4% (n = 310,000); Nuclear receptor ROR-gamma (Mus musculus), P51450; Potency, µM (titrated, usually from 53.6 µM), for inactives: at the top dose activity change, negative = inhibition, hits mostly inhibitors; note: % is set by controls: 0 for no effect and ±100 for the full control effect; nearly all actives have a fitted effect of over 60% in size
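Read-out: Photinus luciferase luminescence; inhibitors lower reporter signal. Insect Schneider cells with Gal4-ROR gamma fusion under metallothionein promoter, UAS reporter; 700 uM final copper sulfate induction, 20 hr, ambient temperature.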
GLP1R inv ag – qHTS of GLP-1 Receptor Inverse Agonists (Inhibition Mode). Glucagon-like peptide 1 receptor (Homo sapiens), P43220. HEK293 GLP-1R CRE-luciferase, luminescence, 24 h; GLP-1R form is constitutively active. Potency, µM (series often up to 38.3 µM), for inactives: at the top dose activity change, negative = inhibition, hits mostly inhibitors. actives 1.6% (n = 410,000). AID 624417, 2012; note: % is set by controls: 0 for no effect and ±100 for the full control effect; nearly all actives have a fitted effect of over 55% in size
Target sequence (P43220 whole entry, looked up): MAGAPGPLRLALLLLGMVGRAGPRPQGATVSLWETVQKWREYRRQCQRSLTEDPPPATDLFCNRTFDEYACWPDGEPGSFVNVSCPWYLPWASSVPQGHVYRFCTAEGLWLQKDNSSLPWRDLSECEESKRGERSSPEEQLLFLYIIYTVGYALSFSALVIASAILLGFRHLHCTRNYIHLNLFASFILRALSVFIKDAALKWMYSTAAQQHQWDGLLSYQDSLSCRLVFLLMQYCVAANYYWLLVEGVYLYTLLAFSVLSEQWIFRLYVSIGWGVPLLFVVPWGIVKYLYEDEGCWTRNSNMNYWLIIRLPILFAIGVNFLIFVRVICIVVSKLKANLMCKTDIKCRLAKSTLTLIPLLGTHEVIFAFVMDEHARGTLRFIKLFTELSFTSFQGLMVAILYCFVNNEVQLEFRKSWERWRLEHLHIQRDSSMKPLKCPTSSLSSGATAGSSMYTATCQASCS
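GLP-1R inverse agonism mode: basal reporter luminescence in engineered HEK293 cells measured after one day of compound exposure at 37 deg C, with a 12 min room-temperature detection step.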
GLP1R ag – qHTS of GLP-1 Receptor Agonists; AID 624172, 2012; Potency, µM (highest dose often 45.6 µM), inactives show at the top dose activation, hits mostly activators; HEK293 GLP-1R CRE-luciferase, luminescence, 4-6 h; cells express a hypersensitive GLP-1R form; Glucagon-like peptide 1 receptor (Homo sapiens), P43220; actives 0.007% (n = 380,000); note: % of control where 0% means no effect
HEK293 tox – qHTS of GLP-1 Receptor Inverse Agonists: Cytotox Screen; actives 0.13% (n = 410,000); Potency, µM (highest dose often 38.3 µM), for the others: at the highest dose activity change, negative = inhibition, hits mostly inhibitors; AID 624418, 2012; HEK293 cAMP-luciferase reporter cells, luminescence, 24 h;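 note: loss of luciferase light is scored as toxicity; % is set by controls: 0 for no effect and ±100 for the full control effect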
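A 23 nL compound transfer followed 12 hours of cell culture at 37 deg C; exposure then lasted 24 hr. Luciferase assay detection reagent was dispensed and plates read for luminescence after a 12 min room-temperature wait.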
* hit, by the source's call; ? = inconclusive; . = no result given; [ ] = another dose, or the depositor's remark. Sampled rows, rich in hits. Any-hit rate of the full collection: about 5.9%. Calls come from the whole dose curve; as a rule, active = well fitted curve in the direction sought with a large enough effect; inconclusive = small, poorly fitted or top-dose-only effect, or another doubt; inactive = no such curve, though single readings can be large; an effect the other way counts as inactive or inconclusive. Potency is the fitted concentration of half-maximal effect.

SMILES	Gal4-VP16 FLuc	RORgamma inh	GLP1R inv ag	GLP1R ag	HEK293 tox
O/N=C(\c1ccccn1)C1CC1c1ccccc1 (stereo unspecified)	-13%	13µM*	4%	-6%	-19%
CC(C)c1cc(-c2n[nH]c(=S)n2Cc2ccccc2)cs1	?	0.56µM*	2%	3%	-2%
S=c1[nH]nc(CCc2ccc(Cl)cc2)o1	?	7.9µM*	12%	-2%	-3%
COc1ccc(/C=C2\SC(=S)N(CCC(=O)NCCc3ccc(O)cc3)C2=O)cc1	-4%	10%	-7%	2%	5%
COc1ccc(S(=O)(=O)N2CCCN(CC(=O)Nc3ccc(OC)cc3OC)CC2)cc1	.	.	9%	.	-14%
O=C(N/N=C/c1ccc(Br)o1)c1cc([N+](=O)[O-])cc([N+](=O)[O-])c1	4.5µM*	1.6µM*	7%	-9%	-10%
Cc1cc(C)c(Nc2nc3ccccc3n3c(C)nnc23)c(C)c1	.	.	16%	.	2%
O=C(CSc1nnc(-c2ccco2)o1)c1ccccc1Cl	?	4µM*	?	7%	?
Cc1ccc(CNC(=O)c2cc3c(C)nc4ccccc4c3o2)cc1	18µM*	41%	?	-6%	1%
Cc1ccccc1-c1noc(-c2nnn(-c3ccccc3C)c2N)n1	.	.	10%	.	6%
CCOc1ccc(NC(=O)c2cc(S(=O)(=O)N3CCCCCC3)cn2C)cc1	.	.	9%	1%	-4%
CC(=O)Nc1ccc(NC(=O)CSc2nnc(NC(=O)c3ccc(Br)o3)s2)cc1	11µM*	3.2µM*	-26%	-25%	-10%
CCCCNC(=O)CNC(=S)N(Cc1ccccc1)Cc1cccs1	-3%	3%	5µM*	11%	2%
COc1ccc2c(c1)c1c(c(=O)n(-c3ccccc3C)c(=O)n1Cc1cccc(C(F)(F)F)c1)n2C	.	.	-1%	0%	1%
COc1ccc(-c2n[nH]c(=S)n2-c2ccc(Br)cc2)cc1OC	?	20µM*	9%	4%	2%
O=C(CSc1nnc(NC(=O)c2ccccc2)s1)NCc1ccco1	?	?	-13%	-2%	1%
CN1CCC(OC(c2ccccc2)c2ccc(Cl)cc2)C1 (stereo unspecified)	.	.	3.2µM*	5%	?
Cc1ccc(C)c(N2CCN(S(=O)(=O)c3ccc(-c4cc(C(F)(F)F)on4)s3)CC2)c1	.	.	4%	.	0%
CCCOc1ccc(-c2nc(=S)[nH][nH]2)cc1	-26%	0%	-24%	-11%	-11%
COc1ccc(CN2CCC[C@]3(N[C@H](c4ccc(C(F)(F)F)cc4)[C@@H]4C(=O)N(Cc5ccccc5)C(=O)[C@@H]43)C2=O)cc1	.	.	8.9µM*	-2%	-3%
CCCN(CCC)C(=O)SCC	7%	14%	.	.	.
CC(=O)c1cccc(CN2CCC(C(=O)Nc3cccc(-c4ccn[nH]4)c3)CC2)c1	-16%	4%	?	-36%	-14%
CCOc1ccc(/C=C/c2nc(C#N)c(NCc3ccc(OC)cc3)o2)cc1	.	.	-10%	.	-18%
O=C(NC(=S)Nc1ccc(N2CCCC2)cc1)c1ccc(F)cc1	5.6µM*	2.5µM*	-26%	-6%	?
CCNc1ncc2nc(-c3ccc(Cl)cc3)c(=O)n(-c3ccc(OC)cc3)c2n1	0%	?	.	.	.
SMILES	Gal4-VP16 FLuc	RORgamma inh	GLP1R inv ag	GLP1R ag	HEK293 tox
CC(=O)Nc1ccc(SCCN2CCN(CC(C)C)CCC2=O)cc1	-15%	-24%	.	.	.
Cc1cc(C)c(S(=O)(=O)c2ccccc2C)c(SCC(C)C)n1	?	?	?	1%	3%
O=C(N/N=C/c1cn(-c2ccccc2)nc1-c1cc2ccccc2o1)c1ccncc1	4.5µM*	2.8µM*	-24%	-7%	35%
CC(=O)Nc1nc2cc3c(cc2s1)OCCO3	-13%	?	?	-2%	0%
COc1cc(/C(C)=N/NC(=S)NC(C)C)cc(OC)c1OC	5µM*	3.2µM*	?	24%	-13%
COc1cc(/C=C(\C#N)c2nc3ccccc3n2C)cc(OC)c1OC	.	.	8%	.	18%
COc1ccc(CC(=O)Nc2ccc3nc(Nc4cccc(Cl)c4)cc(C)c3c2)cc1	.	.	7.9µM*	-11%	-18%
Cc1ccn2c(NC3CCCCC3)c(C)nc2c1	?	13µM*	-12%	7%	-3%
CC(C)n1c(CN(C)c2ccccc2)nc2ccccc21	.	.	?	-1%	?
S=C(NCCSCc1ccccc1Cl)Nc1ccccc1	4µM*	2.8µM*	?	0%	?
O=C(c1cccc([N+](=O)[O-])c1)N1CCN(C/C=C/c2ccccc2)CC1	13%	?	-22%	11%	?
COC1CCCN(Cc2cn(C)nc2-c2ccc(Oc3ccccc3)cc2)C1 (stereo unspecified)	-5%	5%	?	12%	-1%
CCN(CC)CCCn1c(-c2ccccc2)nc2c(NCCOC)nc(C)nc21	-1%	-11%	.	.	.
Cc1ccnc(NC(=O)Nc2ccc(F)cc2)c1	-14%	?	-14%	-16%	-22%
C/C(=N\NC(=O)c1ccccc1O)c1ccc(Br)s1	2µM*	2µM*	-22%	2%	-28%
Fc1ccc(-c2nnc3n2CCCCC3)cc1	0%	-3%	0%[7.66 µM]	6%	15%[7.66 µM]
CCCC1=NN(C(=O)Cc2ccc(OC)cc2)C(O)(C(F)(F)F)C1 (stereo unspecified)	?	13µM*	?	15%	10%
COc1ccc(CN([C@H](CO)CC(C)C)S(=O)(=O)N(Cc2ccccc2)[C@H](CO)CC(C)C)cc1	.	.	4.5µM*	-10%	?
COc1cc(NC(=O)Nc2cccc(Cl)c2)c(OC)cc1NC(=O)CN1CCCCC1	.	-13%[0.365 µM]	3.2µM*	-15%	?
Cc1cc(C)c(C)c(Cn2c(CO)nc3ccccc32)c1C	?	2µM*	?	-3%	-10%
CCOc1ccc(NC(=O)N2CC3CCCN3c3ccccc32)cc1 (stereo unspecified)	.	.	?	.	-6%
CCOC(=O)c1cc(-c2ccc(C)cc2)n(CC(=O)Nc2ccc(OC)cc2OC)c1C	.	.	3%	0%	0%

High-throughput results: PubChem BioAssay, National Center for Advancing Translational Sciences (NCATS)
